# Test results published in PubChem BioAssay.
# Activity calls are given as the source filed them.
# Key:
# [1] = test system: XIP peptide (Xip251-270) binding; experiment: small-molecule binders of XIP peptide, primary screen, biochemical, small-molecule microarray, fluorescence 635/667 nm, 0.1 µg/mL protein (AID 1182); settings: fluorescent protein binding, 635 nm, higher = more signal, called active from +8 up or from −8 down
# [2] = test system: XIP peptide (Xip251-270); experiment: small-molecule binders of XIP peptide, primary screen, biochemical, small-molecule microarray, fluorescence 635/667 nm, 0.5 µg/mL protein (AID 1183); settings: small-molecule microarray binding, fluorescence 635 nm; higher = more signal
# [3] = Plasmodium falciparum growth inhibition, primary screen, strain 3D7, DAPI fluorescence, 100 nL (AID 1184);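 also: parasites grown inside human red blood cells in medium with human serum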; settings: P. falciparum 3D7 growth, 3 d, higher = more signal
# [4] = target: Homeobox protein Hox-A13 (Mus musculus) (UniProt Q62424); experiment: inhibitors of HoxA13-DNA binding, primary screen, biochemical, fluorescence polarization, labeled oligonucleotide (AID 1185); settings: 15 min, higher = more signal, called active from +8 up or from −8 down
# Sequence of Homeobox protein Hox-A13 (Mus musculus) (Q62424 whole entry, looked up): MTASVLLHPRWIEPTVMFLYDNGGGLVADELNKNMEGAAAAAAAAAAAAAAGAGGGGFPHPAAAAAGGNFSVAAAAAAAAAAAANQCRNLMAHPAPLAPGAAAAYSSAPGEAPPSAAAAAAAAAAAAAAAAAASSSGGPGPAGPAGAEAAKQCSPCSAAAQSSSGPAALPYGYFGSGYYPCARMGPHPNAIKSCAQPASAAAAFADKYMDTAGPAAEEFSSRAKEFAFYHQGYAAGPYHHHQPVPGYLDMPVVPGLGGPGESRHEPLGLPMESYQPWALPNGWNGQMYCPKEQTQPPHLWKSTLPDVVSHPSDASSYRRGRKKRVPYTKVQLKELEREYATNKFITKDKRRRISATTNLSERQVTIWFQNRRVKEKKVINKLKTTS
Compound,composite z-score [1],composite z-score [2],z-score [3],z-score [4]
CCN1C(=O)[C@H]2[C@H]3[C@H](O)[C@H](O)CC(=NO[C@H](C)c4cn([C@H](CO)Cc5ccccc5)nn4)[C@@H]3CC[C@H]2C1=O,1.66 (inactive),0.722,1.44,-2.36 (inactive)
O=C1C=C[C@@H](O)[C@@H]2[C@@H]3C(=O)N(c4cccc(Oc5ccccc5)c4)C(=O)[C@@H]3CC[C@@H]12,-0.0205 (inactive),0.528,-1.46,-0.827 (inactive)
COC(=O)[C@H](C)NC(=O)CCC1CC(OC(=O)NCCc2ccc(F)cc2)CC2(CCCC(COC(=O)NCCOc3ccccc3)O2)O1 (some centres not stated),2.99 (inactive),0.536,-1.84,-1.1 (inactive)
CC(CCC(=O)OC[C@H]1O[C@H](C#Cc2ccccc2)C=C[C@@H]1Oc1ccc(C)cc1)=NOC[C@@H](C)[C@H](OCc1ccccc1)C(C)C,-0.582 (inactive),-0.693,-0.0982,-0.499 (inactive)
COc1ccc2c(c1)O[C@@H](c1cccc(C(F)(F)F)c1)[C@H](O)C2=O,0.245 (inactive),-0.233,0.142,0.16 (inactive)
O=C1C=C[C@@H](O)[C@@H]2[C@@H]3C(=O)N(Cc4ccccc4)C(=O)[C@@H]3CC[C@@H]12,0.771 (inactive),-0.0049,-0.0141,0.291 (inactive)
C=CCOCC1CN2[C@@H](CC[C@@H](C)[C@@H]2c2ccc(Br)cc2)C(=O)O1 (some centres not stated),0.0364 (inactive),-0.104,1.72,-0.43 (inactive)
O=C1C[C@@H](O)[C@@H](O)[C@@H]2[C@@H]3C(=O)N(c4ccc(F)cc4F)C(=O)[C@@H]3CC[C@H]12,0.139 (inactive),-0.0234,0.289,-0.55 (inactive)
